Source: PubChem BioAssay AID449762 (Southern Research Specialized Biocontainment Screening …, 2010)
In all, about 330,000 compounds went through this assay and about 1,900 (0.58%) were called active. Roughly 4% stayed inconclusive and do not appear here. The list is a sample of the results. Entries with a potency or affinity are not part of this list. A number with no mark means an inactive call. Cut-off read from the data, not from the text of the source: inconclusive = inhibition above about 70% without an active follow-up result; inactive = below that.

Test: M. tuberculosis growth inhibition, HTS (AID 449762);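 note: bacterial growth assessed after seven days of incubation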
Details: M. tuberculosis H37Rv growth inhibition, 7H9 media; at 25 µM; stronger effect = higher value
Work on `Cc1ccccc1OCC(=O)NNC(=O)C1CCCCC1C(=O)O` (stereo not given) yielded an inhibition of 2.25%.
Compound `Cc1cccc(N(C(=O)c2nsc(Cl)c2Cl)C(C(=O)NC2CCCC2)c2ccc(O)cc2)c1` (stereo not given) has an inhibition of -12.7%.
`Cc1ccc(C)c(N(C(=O)c2nsc(Cl)c2Cl)C(C(=O)NC2CCCC2)c2ccc(O)cc2)c1` (stereo not given) showed an inhibition of -2.81%.
For `C=CCc1c(C)nn(CC(=O)O)c1-c1ccccc1`, the inhibition was -6.59%.
Compound `COc1ccc(S(=O)(=O)N2CCC(C(=O)NC(c3nc4ccccc4[nH]3)C(C)C)CC2)cc1` (stereo not given) has an inhibition of -6.28%.
Compound `O=C(Nc1cc(S(=O)(=O)N2CCOCC2)ccc1N1CCCC1)C1COc2ccccc2O1` (stereo not given) has an inhibition of -4.41%.
Compound `COC(=O)/C(=C1/Oc2ccc(C)cc2S1)C(F)(F)F` has an inhibition of 4.4%.
Work on `COC(=O)/C(=C1/Oc2ccc(C(C)(C)C)cc2S1)C(F)(F)F` yielded an inhibition of -1.9%.
For `O=S(=O)(c1ccc(Cl)c(NC(=S)Nc2cccc(O)c2)c1)N1CCOCC1`, the inhibition was 1.85%.
`CC12CCC(=O)N1C(C(=O)N1CCN(S(=O)(=O)c3cccc(C(F)(F)F)c3)CC1)CS2` (stereo not given) gave an inhibition of 2.29%.
Compound `CC1CC1C(=O)Nc1nc2ccc(Cl)cc2s1` (stereo not given) has an inhibition of 16.9%.
In the case of `O=C(Nc1nc2ccc(Cl)cc2s1)C1CC1`, the inhibition is reported as 7.91%.
For `O=C(Cc1nnc(NC(=O)Nc2ccc(F)cc2)s1)NCc1ccccc1`, the inhibition was -2.08%.
Compound `COc1ccc(N2C(=O)CCC2=O)cc1` has an inhibition of -16.1%.
Work on `CCOc1ccc(C(=O)NNC(=O)CN2C(=O)C3CC=CCC3C2=O)cc1OC` (stereo not given) yielded an inhibition of 3.32%.
Compound `CN(C(=O)COC(=O)c1cc(NS(=O)(=O)c2cc([N+](=O)[O-])ccc2Cl)ccc1O)C1CCCCC1` has an inhibition of 0.85%.
In the case of `CC1CCCC(NC(=O)COC(=O)c2sc3ccccc3c2Cl)C1C` (stereo not given), the inhibition is reported as -11.1%.
In the case of `CN(C(=O)COC(=O)c1ccc(Cl)cc1N)C1CCCCC1`, the inhibition is reported as -0.1%.
`CCN(C(=O)COC(=O)CNC(=O)c1sc2ccccc2c1Cl)C1CCCCC1` showed an inhibition of 39.4%.
In the case of `C=CCn1c(N)c(C(=O)N2CCOCC2)sc1=S`, the inhibition is reported as -5.77%.
`c1ccc(CCNc2ncnc3sccc23)nc1` showed an inhibition of -8.28%.
In the case of `Cc1ccc(N2CC(C(=O)Nc3cccc(C(=O)NC4CC4)c3)CC2=O)cc1` (stereo not given), the inhibition is reported as -1.62%.
In the case of `C/C(=N\Nc1nncc2ccccc12)c1ccc(O)cc1`, the inhibition is reported as 13.3%.
Compound `COc1ccc(CC(=O)Oc2ccccc2C)cc1` has an inhibition of 10.5%.
`CCN(CC)c1ccc(/C=N/NC(=O)c2ccc3nc[nH]c3c2)cc1` showed an inhibition of 5.47%.
For `CNC(=O)COc1coc(CN2CCN(c3ccccc3)CC2)cc1=O`, the inhibition was -6.51%.
In the case of `CC(NC(=O)/C(=C\c1cccc([N+](=O)[O-])c1)NC(=O)c1ccco1)C(=O)O` (stereo not given), the inhibition is reported as 2.24%.
In the case of `CCOC(=O)c1c(NC(=O)c2cc(-c3cccc(O)c3)on2)sc(C(C)=O)c1C`, the inhibition is reported as 2.98%.
`CC1CCCCN1Cc1c(O)ccc2c(=O)c(-c3nc4ccccc4s3)coc12` (stereo not given) showed an inhibition of 6.43%.
Compound `Cc1oc2c(CN3CCCC(C)C3)c(O)ccc2c(=O)c1-c1ccccc1` (stereo not given) has an inhibition of 0.44%.
`Cc1cccc(-n2nnnc2SCC(=O)N(CC(C)C)c2c(N)n(CC(C)C)c(=O)[nH]c2=O)c1` showed an inhibition of 1.22%.
Compound `CC(C)Cc1nc2oc3c(NCC(C)O)ncnc3c2c2c1CCCC2` (stereo not given) has an inhibition of 2.05%.
`CC(C)Cc1nc2oc3c(Cl)ncnc3c2c2c1CCCC2` gave an inhibition of 2.35%.
Compound `CC(C)c1ccc(CCNC(=O)c2cccc(S(=O)(=O)N3CCN(C)CC3)c2)cc1` has an inhibition of -4.06%.
For `CCCN1CCC(=O)N([C@H](CSc2ccc(OC)cc2)Cc2ccccc2)CC1`, the inhibition was 0.11%.
For `O=C1CCN(CCc2ccccc2)CCN1[C@H](CSc1ccccc1)Cc1ccccc1`, the inhibition was 13.6%.
Compound `Cc1cc(C(=O)CSc2nc(N)cc(N)n2)c(C)n1CC1CCCO1` (stereo not given) has an inhibition of -3.69%.
For `CCn1c(=O)c2cc(C(=O)NC(C)C)sc2c2ccccc21`, the inhibition was -0.74%.
Work on `Cc1c(OCc2nn[nH]n2)ccc2c3c(c(=O)oc12)CCCC3` yielded an inhibition of -3.72%.
In the case of `COc1ccccc1OCC(=O)Nc1ccc(S(=O)(=O)N(C)c2ccccc2)cc1`, the inhibition is reported as -13.2%.
For `COc1ccccc1-c1cc(C(F)(F)F)nc(S(C)(=O)=O)n1`, the inhibition was 2.66%.
Compound `COc1nc(-c2ccccc2)cc(C(F)(F)F)n1` has an inhibition of -3%.
In the case of `O=C(NC(=S)Nc1ccc(CN2CCOCC2)cc1)c1cc2ccccc2o1`, the inhibition is reported as 68.5%.
`COc1ccc(-n2c(-c3ccc(Br)cc3)n[nH]c2=S)cc1` gave an inhibition of 7.43%.
`C=CCN(c1nc(C)cc(OC)n1)S(=O)(=O)c1ccccc1` gave an inhibition of -6.07%.
In the case of `CC(OC(=O)/C=C/c1ccc2ccccc2n1)C(=O)Nc1ccc(S(N)(=O)=O)cc1` (stereo not given), the inhibition is reported as 11.9%.
Work on `CC(OC(=O)/C=C/c1ccc2ccccc2n1)C(=O)N(C)c1ccccc1` (stereo not given) yielded an inhibition of -4.67%.
With `NC(=O)c1ccccc1OCC(=O)Nc1cccnc1Cl` the inhibition was 2.44%.
`CCCc1ccc(Oc2cc(N3CCOCC3)nc(-c3ccccc3)n2)cc1` showed an inhibition of 17.9%.
For `O=C(O)c1cccc(N/N=C/c2cc(Br)cc(Br)c2O)c1`, the inhibition was -15.9%.
In the case of `CN(/N=C/c1cc(Br)cc(Br)c1O)c1ccccc1`, the inhibition is reported as 3.99%.
For `Cc1ccc(C(=O)Nc2ccccc2C(=O)N2CCCCC2C)cc1` (stereo not given), the inhibition was -0.75%.
`COCC(=O)Nc1ccc(N2CCOCC2)c(S(=O)(=O)Nc2ccccc2OC)c1` gave an inhibition of 1.36%.
`CCCCn1c2c(c(=N)c3c1CCC3)CCC2` gave an inhibition of -1.93%.
`CCCCCCn1c2c(c(=N)c3c1CCC3)CCC2` gave an inhibition of -4.99%.
In the case of `Cc1noc(C)c1COC(=O)COc1ccc(C#N)cc1`, the inhibition is reported as 6.51%.
Work on `Cc1ccc(OCC(=O)OCc2c(C)noc2C)cc1C` yielded an inhibition of 3.24%.
In the case of `COc1ccc(/C=C/C(=O)OCC(=O)NCC2CCCO2)cc1` (stereo not given), the inhibition is reported as 2.24%.
`O=C(COC(=O)/C=C/c1ccc(F)cc1)NCC1CCCO1` (stereo not given) showed an inhibition of 6.52%.
With `Cc1noc(C)c1CSc1nnc(-c2ccccc2)n1N` the inhibition was 6.07%.
